PubChem BioAssay
Activity calls are given as the source filed them.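 The calls were made as follows: active = growth inhibition above 50% at the single 2 µM test dose, taken to imply half-maximal potency below 2 µM; inactive = the rest.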

test: antimalarial activity against Dd2 strain (AID 2302);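 also: 0% = DMSO untreated growth and 100% = chloroquine plus artemisinin killed control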; conditions: P. falciparum Dd2 in RBCs, LDH growth readout, 72 h; at 2 µM; stronger effect = higher value

Growth inhibition, inactive:
N#Cc1ccc2c(c1)CCN(CCC1CCC(NC(=O)c3cc4cccc([N+](=O)[O-])c4[nH]3)CC1)C2 (centres undefined) 28%, CCCCNC(=O)C(C)NC(=O)c1ccc(O)c(-c2ccc(Cl)c(Cl)c2)c1 (centres undefined) 8%, CC(=O)c1ccc(Nc2c(C(N)=O)cnc3cc(-c4c(C)noc4C)ccc23)cc1 44%, O=C(/C=C/c1c[nH]c2ccccc12)NCCCCCN1CCC(c2c[nH]c3ccccc23)CC1 0%, CCCCCCNC(=O)C1Cc2c([nH]c3ccc(C)cc23)C2(CCN(Cc3ccccc3)CC2)N1 (centres undefined) 25%, Cc1ccc2nc(C)cc(NN=CC=Cc3ccccc3)c2c1 28%, CCOc1c(CNCCCNc2cc(=O)c3ccccc3[nH]2)cc(I)cc1OC 6%, CC(=O)CSC(C=Cc1ccc(N(C)C)cc1)=Nc1ccccc1 42%

Growth inhibition, active:
CCN1CCC(N(Cc2ccc(-c3ccc(Cl)cc3)cc2)C(=O)Cn2c(CCc3cccc(F)c3F)cc(=O)c3ccccc32)CC1 95%, O=C(c1ccc(Cl)cc1)C1CCCN(C2CCN(CCc3ccccc3)CC2)C1 (centres undefined) 51%, CCN(CC)CCOc1ccc(C(O)(C#CC(O)(c2ccc(Br)cc2)c2ccc(OCCN(CC)CC)cc2)c2ccc(Br)cc2)cc1 (centres undefined) 99%, CN1CCCC1CCNCc1ccc(-c2ccc(CNCCc3ccccc3)cn2)cc1 (centres undefined) 99%, NC1=NC(c2ccccc2)(c2ccccc2)C(=O)N1Cc1ccc(-c2cccnc2)cc1 94%, N#Cc1ccc(N(CCOc2ccc3c(c2)CCC(=O)N3)Cc2ccccc2C(F)(F)F)cc1C(F)(F)F 64%
